Data on 73 compounds can be found in PubChem BioAssay AID651661 (Broad Institute, 2012).

Several values for one entry are separate records, joined by “and”; a condition that tells them apart may be missing. Identical values can stand only once. Screen size: about 350,000 compounds; about 2,300 (0.66%) were called active.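 The calls were made as follows: active = mean inhibition of at least 50% after viability correction, with every replicate also passing that limit; inconclusive = mean reaches 50% but only one of two replicates passes; inactive = the rest.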 The full list was thinned out, with actives kept by preference. More than one record can exist for a structure, and the calls need not agree.

The assay can be described thus: blockers of EWS/Fli transcriptional output – A673 cells, NR0B1 luciferase, luminescence, MLPCN library, primary screen (AID 651661).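 Also: firefly luciferase signal divided by Alamar Blue viability fluorescence both relative to DMSO.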 The following applies: A673 NR0B1-luciferase reporter, viability-normalised; at 12.6 µM; stronger effect = higher value. A general note: Reporter assays use an easily measured gene product as a stand-in for the process of interest.
Regarding `CC(C)OC(=O)c1ccc(NCc2cc(O)ccc2O)cc1Cl`, the inhibition (as a rule, the change of the read-out against control, counted positive when it falls) is 59.4% (active). For the compound `C[C@H]1CN([C@@H](C)CO)S(=O)(=O)c2ccc(C#Cc3ccncc3)cc2O[C@@H]1CN(C)C(=O)Nc1ccc2c(c1)OCO2`, the inhibition was 55.5% (active). For the compound `COc1ccc(-c2cc(NC=O)c3ncc(-c4ccccc4)n3c2)cc1OC`, the inhibition was 12.5% (inactive). For the compound `CCC(=O)N(C)C[C@H]1Oc2cc(-c3ccccc3F)ccc2S(=O)(=O)N([C@H](C)CO)C[C@@H]1C`, the inhibition is 1.15% (inactive). As for `COC(=O)CC1=NN(c2ccccc2)C(=O)C1`, the inhibition is 2.41% (inactive). As for `COC(=O)C[C@H]1C=C[C@H](NC(=O)Nc2ccc(C(F)(F)F)cc2)[C@@H](CO)O1`, the inhibition was -13.7% (inactive).

Turning to `CCOC(=O)c1c(C)[nH]c2c1-c1ccccc1C(=O)C2=O`, the inhibition was 75.3% (active).

In the case of `Cc1ccc(-c2nc3ccc(Cl)cn3c2Cc2ccccc2)cc1`, the inhibition is -80.4% (inactive). As for `CCC(=O)Nc1ccc2c(c1)C(=O)N(C)C[C@H](OC)[C@@H](C)CN(C(=O)c1cnccn1)[C@@H](C)CO2`, the inhibition is 4.08% (inactive).

On to `C[C@@H]1CN([C@H](C)CO)C(=O)c2cc(C#Cc3cccc(F)c3)cnc2O[C@H]1CN(C)Cc1ccccn1`, for which the inhibition is 6.4% (inactive).

Regarding `CCn1c(C(O)c2cc(OC)ccc2OC)nc2ccccc21` (stereo not drawn), the inhibition is -24.1% (inactive). Take `C[C@H](CO)N1C[C@H](C)[C@@H](CN(C)S(=O)(=O)c2ccc([N+](=O)[O-])cc2)OCc2ccccc2-c2c(n(C)c3ccccc23)C1=O`: the inhibition was 14.6% (inactive).

Turning to `COc1cccc(S(=O)(=O)N2C[C@@H]3N[C@H](C2)C3c2ccc(-c3cccc(C(=O)N(C)C)c3)cc2)c1` (stereo partly drawn), the inhibition is 10.3% (inactive) and 3.54% (inactive). Consider `O=C([C@H]1[C@H](CO)[C@H]2Cn3c(cccc3=O)[C@@H]1N2Cc1cocn1)N1CCCCC1`, for which the inhibition was -0.44% (inactive). The result for `O=C(CCl)Nc1ccc(Sc2ccc(NC(=O)CCl)cc2)cc1` reads 66.1% (active); that for `C[C@@H]1CCCCO[C@H](CN(C)CC2CCCCC2)[C@H](C)CN([C@H](C)CO)C(=O)c2cc(NC(=O)Nc3ccc(F)cc3)ccc2O1`, -1.9% (inactive); that for `COc1ccc2c3c(n(C)c2c1)[C@H](CO)N(CC1CCOCC1)CC31CCN(C(C)=O)CC1`, 0.574% (inactive).

For `COCC#Cc1ccc([C@@H]2[C@H](CO)N3C(=O)CN(C(=O)C4CCC4)C[C@@H]23)cc1`, the inhibition is -1.21% (inactive). `CCCNC(=O)N1[C@@H]2Cn3c(ccc(-c4ccc(OC)cc4)c3=O)[C@H]1[C@@H](C(=O)NC1CCC1)[C@@H]2CO`: the inhibition is 0.758% (inactive). Regarding `O=c1oc2ccccc2cc1-c1cn(-c2ccccc2)c(=S)[nH]1`, the inhibition is 67.6% (active). As for `CCCNC(=O)N1CCC2(CC1)CN(C(=O)c1cccnc1)[C@@H](CO)c1[nH]c3cc(OC)ccc3c12`, the inhibition is -3.43% (inactive). With `Cc1cc(C)cc(NS(=O)(=O)Cc2ccccc2)c1` the figure was -2.06% (inactive); with `C[C@H](CO)N1C[C@H](C)[C@@H](CN(C)Cc2ccc(Cl)c(Cl)c2)Oc2ccc(NC(=O)Nc3ccc(C(F)(F)F)cc3)cc2CC1=O`, 72.5% (active); with `Cc1onc(-c2ccccc2)c1C(=O)N=C(N)c1ccc(Cl)cc1`, -16.4% (inactive). The result for `C[C@@H]1CN([C@@H](C)CO)C(=O)CCCn2cc(nn2)CO[C@@H]1CN(C)Cc1cccc(O)c1` reads 8.82% (inactive); that for `Cc1cccc(NS(=O)(=O)c2ccc(-c3cnc(C4CC4)o3)cc2)c1`, 53.1% (active).

Take `C[C@H](CO)N1C[C@H](C)[C@H](CN(C)CC2CCCCC2)OCCCC[C@H](C)Oc2ccc(NS(=O)(=O)c3ccc(F)cc3)cc2C1=O`: the inhibition was -7.04% (inactive). With `CNC[C@H]1OCCCC[C@@H](C)Oc2ccc(NC(=O)c3ccncc3)cc2C(=O)N([C@H](C)CO)C[C@H]1C`, the inhibition is 0.415% (inactive). As to `COc1cccc(/C=C2\SC(=S)N(CCCC(=O)N3CCOCC3)C2=O)c1`, the inhibition is -15.9% (inactive). As for `CCOc1ncccc1C(=O)Nc1ccc2c(c1)OCCO2`, the inhibition was -5.13% (inactive).

In the case of `CNC(=O)C[C@H]1CC[C@H]2[C@H](COc3ccc(NC(=O)Nc4cccc(C)c4)cc3C(=O)N2C)O1`, the inhibition was -11.4% (inactive).

In the case of `C[C@H](CO)N1C[C@H](C)[C@H](CN(C)CC2CCCCC2)Oc2ccc(NC(=O)CCCCCC(=O)Nc3ccccc3N)cc2CC1=O`, the inhibition is 51.8% (active). Turning to `CC(C)C(=O)Nc1ccc2c(c1)C(=O)N(C)[C@H]1CC[C@H](CC(=O)NCc3ccc(F)cc3)O[C@H]1CO2`, the inhibition is -4.82% (inactive). For `CN1C(=O)c2cc(NC(=O)C3CC3)ccc2OC[C@@H]2O[C@H](CC(=O)NCC3CCCCC3)CC[C@@H]21`, the inhibition was 6.23% (inactive).

Regarding `N#C[C@@H]1[C@H](c2ccc(-c3cccnc3)cc2)[C@H](CO)N1C(=O)C1CC1`, the inhibition was -1.35% (inactive). Take `COc1ccc(NC(=O)N[C@@H]2C=C[C@H](CC(=O)NC3CCC3)O[C@@H]2CO)cc1`: the inhibition was 3.89% (inactive). Turning to `COc1ccccc1S(=O)(=O)N1C[C@@H]2N[C@H](C1)C2c1ccc(-c2cccc(C)c2)cc1` (stereo partly drawn), the inhibition was 61.1% (active) and 2.71% (inactive). For the compound `CO[C@H]1CN(C)C(=O)c2ccc(NC(C)=O)cc2OC[C@H](C)N(C(=O)Cc2ccccn2)C[C@@H]1C`, the inhibition is -1.41% (inactive). `CC(C)NC(=O)N(C)C[C@H]1Oc2ccc(NC(=O)CCCCCC(=O)Nc3ccccc3N)cc2CC(=O)N([C@@H](C)CO)C[C@H]1C`: the inhibition was -5.03% (inactive).

With `CCC(=O)Nc1ccc(Nc2nc(Cl)nc(Nc3ccc(NC(=O)CC)cc3)n2)cc1`, the inhibition is 7.36% (inactive).

As for `O=C(O)CCCCCNc1ncnc2ccc(Br)cc12`, the inhibition is -0.908% (inactive). With `CCCC#Cc1ccc2c(c1)O[C@H](CN(C)C(=O)C1CCCCC1)[C@H](C)CN([C@H](C)CO)S2(=O)=O`, the inhibition was 9.13% (inactive). In the case of `COc1ccc(OC)c(Cc2nnc(CCC(=O)NC3CCCC3)o2)c1`, the inhibition was -17.8% (inactive). For the compound `O=C(C1CCCC1)N1CC(=O)N2[C@H](CO)[C@H](c3ccc(Br)cc3)[C@H]2C1`, the inhibition is -4.8% (inactive). For `CO[C@@H](CN(C)C(=O)Nc1ccc(F)cc1)[C@H](C)CN(Cc1ccccc1Cl)[C@@H](C)CO`, the inhibition is 2.29% (inactive). Consider `COc1ccc(-c2cc(NC=O)c3ncc(-c4cc(OC)c(OC)c(OC)c4)n3c2)c(OC)c1`, for which the inhibition was 52.4% (active).

As for `CCOc1ccc(C(=O)NC(=S)Nc2ccc(N3CCOCC3)c(Cl)c2)cc1[N+](=O)[O-]`, the inhibition is 72% (active). Regarding `CC(=O)Nc1cccc(-c2ccnc3c2CC(C)(C(=O)NCc2ccco2)O3)c1` (stereo not drawn), the inhibition is 47.3% (inactive). The result for `O=C(Nc1ccc(F)cc1)c1ccc(S(=O)(=O)NCc2cccnc2)cc1` reads 14.9% (inactive); that for `COc1ccc(CN(C)C[C@@H]2OCCCC[C@@H](C)Oc3ccc(NC(=O)Nc4ccc(C(F)(F)F)cc4)cc3C(=O)N([C@H](C)CO)C[C@H]2C)cc1`, 53.9% (active); that for `COc1cccc(-c2ccc([C@H]3[C@H]4CN(C(=O)NC(C)C)CC(=O)N4[C@H]3CO)cc2)c1`, 1.6% (inactive). Consider `CO[C@@H]1CN(C)C(=O)c2cc(NC(=O)c3ccc(F)cc3)ccc2OC[C@H](C)N(C(=O)CN(C)C)C[C@H]1C`, for which the inhibition is 1.32% (inactive). With `Cc1cc(C(=O)Nc2cccc3c2O[C@H](CN(C)C(=O)Nc2ccccc2)[C@@H](C)CN([C@H](C)CO)C3=O)n(C)n1` the figure was -4.28% (inactive).

In the case of `C[C@H]1CN([C@@H](C)CO)S(=O)(=O)c2ccc(-c3cccc(C#N)c3)cc2O[C@H]1CN(C)C(=O)c1ccccc1`, the inhibition was 4.97% (inactive).

Turning to `Cc1ccc(C)c(S(=O)(=O)N2CCN(C(=O)Nc3ccccc3)CC2)c1`, the inhibition was 1.58% (inactive). The result for `Cc1csc(NC(=O)c2ccc(-c3ccc(Cl)cc3Cl)o2)n1` reads -14% (inactive); that for `CN(C)CCCNC(=O)C[C@H]1CC[C@H]2[C@@H](COC[C@H](O)CN2CC2CCCCC2)O1`, -0.386% (inactive). Regarding `O=C(C[C@@H]1CC[C@H]2[C@@H](COC[C@H](O)CN2Cc2ccc(F)cc2)O1)N1CCc2ccccc2C1`, the inhibition is 2.81% (inactive). For `N#C[C@@H]1[C@@H](c2ccc(C#Cc3cccc(F)c3)cc2)[C@H](CO)N1C(=O)C1CCOCC1`, the inhibition is -36% (inactive).

Turning to `CCCNC(=O)[C@H]1[C@H](CO)[C@H]2Cn3c(cccc3=O)[C@H]2N1Cc1ccccc1Cl`, the inhibition is -2.68% (inactive). `C#Cc1cc(N2CCN(C(=O)c3ccoc3)CC2)n2nc(-c3cccc(Cl)c3)cc2n1`: the inhibition is 53% (active). Regarding `COc1ccc(C#Cc2ccc3c(c2)[C@]2(C(=O)N3)[C@H](c3ccccc3OCCO)N3[C@H](c4ccccc4)[C@H](c4ccccc4)OC(=O)[C@H]3[C@@H]2C(=O)N2CCCCCCC2)cc1`, the inhibition is 7.03% (inactive). On to `COc1cccc(NC(=O)C[C@H]2CC[C@@H]3[C@H](COc4ccc(NC(C)=O)cc4C(=O)N3C)O2)c1`, for which the inhibition is -0.492% (inactive). For the compound `COC(c1ccccc1)(c1ccccc1)C(Oc1nc(C)cc(C)n1)C(=O)O` (stereo not drawn), the inhibition was 3.9% (inactive). As for `COc1ccc(/C=C2\SC(=S)N(CCCC(=O)NC3CCCC3)C2=O)cc1OC`, the inhibition was 55.1% (active). As to `O=C(C[C@H]1C[C@H]2c3cc(NC(=O)C4CCC4)ccc3O[C@H]2[C@@H](CO)O1)NCc1ccc(Cl)cc1`, the inhibition is -0.922% (inactive).

`COc1ccc2c3c(n(C)c2c1)[C@@H](CO)N(C)CC31CN(S(=O)(=O)c2cccs2)C1`: the inhibition was 3.63% (inactive). `COc1ccccc1-c1ccc2n(c1=O)C[C@@H]1[C@@H](CO)[C@H](C(=O)NCc3ccccc3Cl)N[C@H]21`: the inhibition was -17.8% (inactive). Regarding `Cc1ccc(S(=O)(=O)N(C)C[C@@H]2Oc3c(NC(=O)c4ccncc4)cccc3C(=O)N([C@@H](C)CO)C[C@@H]2C)cc1`, the inhibition is -2.33% (inactive).

As for `Cc1ccccc1S(=O)(=O)N1C[C@@H]2N[C@H](C1)C2c1ccc(-c2cccc(C(=O)N(C)C)c2)cc1` (stereo partly drawn), the inhibition was -5.91% (inactive). For `COC(=O)C1=C(C)N(Cc2cccc(C(F)(F)F)c2)C(=NCc2ccccc2)NC1c1ccc(Cl)cc1` (stereo not drawn), the inhibition was 36.5% (inactive).

Regarding `CCOc1ccccc1N1CCN(C(=O)c2ccc3[nH]c(C)c(C)c3c2)CC1`, the inhibition was 55.9% (active). As for `N#Cc1cccc(-c2ccc(C3[C@H]4CNC[C@@H]3N4S(=O)(=O)c3ccc(-c4ccccc4)cc3)cc2)c1` (stereo partly drawn), the inhibition is 3.68% (inactive) and -7.87% (inactive).
